Among the data in PubChem BioAssay (Tox21) are Potency, outcome and max activation values, retold here.

SMILES strings stand for the structures. Where “and” joins values, the source holds several entries; their conditions need not be identical. Equal values may be shown once. Results filed as inconclusive are left out. A structure can be active in one record and inactive in another. Calls of active or inactive are those of the source. Unless noted, the call rests on the fitted dose curve; in most records, active means well fitted curve in the direction sought with a large enough effect in the repeat runs; inconclusive means weak or mixed curves; inactive means no such curve, though single readings can be large; an effect the other way counts as inactive or inconclusive.

Test [1] can be described thus: qHTS assay to identify small molecule agonists of the estrogen receptor alpha (ER-alpha) signaling pathway in the presence of an antagonist - cell viability counter screen (AID 1259386). Further: nearly all actives have a fitted effect of over 30% in size. Further: potency means the concentration at half of the fitted maximal effect. A digest of the protocol:
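Compounds tested at 15 concentrations for 22 h at 37C alongside 10.0nM (final) ICI-182,780 antagonist, in VM7Luc4E2 cells grown in phenol red-free, charcoal-stripped medium. Viability read by CellTiter-Fluor fluorescence after 1 h reagent incubation.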
Background: In qHTS, concentration-response curves come from the screen itself.

The target in test [2] is Progesterone receptor (Homo sapiens) (UniProt P06401). Description: qHTS assay to identify small molecule agonists of the progesterone receptor (PR) signaling pathway (AID 1346784; calls by dose curve; further: nearly all actives have a fitted effect of over 30% in size). In short, it runs like this:
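The screen uses PR-UAS-bla HEK 293T cells in charcoal-stripped serum (2%). Compounds are applied for 16 hr at 37C after a 6 hr pre-incubation, and reporter activity is detected with a FRET beta-lactamase substrate after 2 hr at room temperature.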

For test [3] the target is unchanged. Nature of the test: qHTS assay to identify small molecule antagonists of the progesterone receptor (PR) signaling pathway (AID 1346795; active means well fitted inhibition curve with a large enough effect in the signal ratio in the repeat runs, not every such curve was filed as active; the % refers to the signal ratio; further: potency means the concentration at half of the fitted maximal effect). A digest of the protocol:
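After 6 hr plating at 37C in 2% stripped-serum medium, PR-UAS-bla HEK293T cells got compounds, then 1 nM R5020. Sixteen hours later, LiveBLAzer substrate was applied for 2 hr at room temperature and fluorescence was recorded.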

Test [4] in a line: qHTS assay to identify small molecule antagonists of the progesterone receptor (PR) signaling pathway - cell viability counter screen (AID 1346798). Further: nearly all actives have a fitted effect of over 50% in size. Further: potency means the concentration at half of the fitted maximal effect. In short, it runs like this: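 Viability was determined by ATP-based luminescence (CellTiter-Glo) in PR-UAS-bla HEK293T cells cultured in 2% charcoal-stripped serum and incubated 16 hr with compounds under R5020 stimulation.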
Test [5] can be described thus: qHTS assay to identify small molecule agonists of the progesterone receptor (PR) signaling pathway - cell viability counter screen (AID 1346799; calls by dose curve; further: nearly all actives have a fitted effect of over 45% in size; further: potency means the concentration at half of the fitted maximal effect). A digest of the protocol:
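Viability was scored by ATP luminescence (CellTiter-Glo, 30 min, room temperature) in the same wells used for the reporter readout, after 16 hr compound exposure of PR-UAS-bla HEK293T cells.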

The nature of test [6]: qHTS assay to identify small molecule antagonists of the TGF-beta/Smad signaling pathway - cell viability counter screen (AID 1346824). Further: nearly all actives have a fitted effect of over 50% in size. Further: potency means the concentration at half of the fitted maximal effect. A digest of the protocol: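 SBE-bla HEK 293T cells, incubated overnight, then compound plus 0.25 ng/mL TGF-beta1 (stock added) for 5 hr at 37 C. Viability was read in the same wells by CellTiter-Glo luminescence after 30 min at room temperature.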

Test [7] in a line: qHTS assay to identify small molecule agonists of the TGF-beta/Smad signaling pathway - cell viability counter screen (AID 1346829). Further: nearly all actives have a fitted effect of over 45% in size. Further: potency means the concentration at half of the fitted maximal effect. In short, it runs like this:
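In parallel with the Smad reporter read, viability of HEK 293T cells stably carrying SBE-bla is quantified by ATP luminescence following 5 hr compound treatment.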

Test [8] concerns the target Thyrotropin-releasing hormone receptor (Homo sapiens) (UniProt P34981). Nature of the test: qHTS assay to identify small molecule antagonists of the thyrotropin-releasing hormone receptor (TRHR) signaling pathway (AID 1346877; active means well fitted inhibition curve with a large enough effect in the repeat runs, not every such curve was filed as active; further: potency means the concentration at half of the fitted maximal effect). A digest of the protocol:
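Antagonist mode: after a 5 min room-temperature compound exposure, cells were stimulated with 1 nM (final) TRH. Dye-loaded TRHR-HEK293 cells were used, and calcium-dependent fluorescence was followed for 3 min, with 15-point titrations run in triplicate.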

Test [9] shares this target. Description: qHTS assay to identify small molecule agonists of the thyrotropin-releasing hormone receptor (TRHR) signaling pathway (AID 1346891; calls by dose curve; further: potency means the concentration at half of the fitted maximal effect;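 on activation: HEK293 cells expressing TRHR with calcium dye readout; series mostly up to about 58 µM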). A digest of the protocol:
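Kinetic fluorescence (3 min, 1 s intervals) reported intracellular calcium after compound transfer onto TRHR-Hek293 cells pre-loaded with dye for 2 h at 37 °C.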

Test [10] is described as follows: Human pregnane X receptor (PXR) small molecule agonists, qHTS cell viability counter screen (AID 1346977). Further: nearly all actives have a fitted effect of over 50% in size. Further: potency means the concentration at half of the fitted maximal effect. In short, it runs like this: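 HepG2 cells stably carrying the PXR-Luc reporter are cultured with 5% charcoal-stripped FBS and treated with compounds for 24hr. CellTiter-Fluor is added at 23hr and fluorescence is read after 1hr.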
Test [11] can be described thus: Caspase-3/7 induction in HepG2 cells by small molecules, qHTS assay (AID 1346978). Further: nearly all actives have a fitted effect of over 15% in size. Further: potency means the concentration at half of the fitted maximal effect. A digest of the protocol:
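Wild-type HepG2 cells, 2,000/well, settled 5 hr at 37 C and 5% CO2, then compound-treated for 17 hr; caspase-3/7 activity read by luminescent Caspase-Glo 3/7 after 30 min at room temperature.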

Test [12] in a line: Caspase-3/7 induction in CHO-K1 cells by small molecules, qHTS cell viability counter screen (AID 1346979). Further: nearly all actives have a fitted effect of over 35% in size. Further: potency means the concentration at half of the fitted maximal effect. A digest of the protocol:
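Seeding: 1,500 CHO-K1 cells/well. Rest: 5hr, 37C. Treatment: compounds in DMSO, 16hr. Read: CellTiter-Fluor, 1hr, fluorescence.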

Test [13] can be described thus: Caspase-3/7 induction in CHO-K1 cells by small molecules, qHTS assay (AID 1346980). Further: nearly all actives have a fitted effect of over 15% in size. Further: potency means the concentration at half of the fitted maximal effect. A digest of the protocol:
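Wild-type CHO-K1 cells exposed to compounds for 17hr at 37 C, 5% CO2. Caspase-3/7 activity then measured by Caspase-Glo 3/7 luminescence after 30min at room temperature.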

Test [14] can be described thus: Caspase-3/7 induction in HepG2 cells by small molecules, qHTS cell viability counter screen (AID 1346981). Further: nearly all actives have a fitted effect of over 30% in size. Further: potency means the concentration at half of the fitted maximal effect. A digest of the protocol:
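CellTiter-Fluor fluorescence measured viability in the same wells used for Caspase-Glo 3/7. HepG2 (wild type) at 2,000 cells/well were pre-incubated 5 hr, dosed, and given reagent at 16 hr, with 1 hr further at 37C.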

Test [15] deals with Nuclear receptor subfamily 1 group I member 2 (Homo sapiens) (UniProt O75469). Description: Human pregnane X receptor (PXR) small molecule agonists, qHTS assay (AID 1346982). Further: nearly all actives have a fitted effect of over 35% in size. Further: potency means the concentration at half of the fitted maximal effect. In short, it runs like this:
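Agonist mode: luminescence from ONE-Glo after 24 h compound exposure at 37C in HepG2 cells carrying hPXR-responsive CYP3A4 luciferase, plated in charcoal-stripped serum medium 5 h beforehand.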

Test [16] has as its target Acetylcholinesterase (Homo sapiens) (UniProt P22303). Nature of the test: Acetylcholinesterase (AChE) small molecule antagonists: colormetric cell-based qHTS assay (AID 1347395; calls by dose curve; further: nearly all actives have a fitted effect of over 30% in size; further: potency means the concentration at half of the fitted maximal effect). A digest of the protocol:
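Quantitative HTS in attached SH-SY5Y cells: 30 min compound exposure, then 90 min with acetylthiocholine and DTNB at 37 C; colour from thiocholine reports AChE activity.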

Test [17] is described as follows: qHTS assay to identify small molecule agonists of the TGF-beta/Smad signaling pathway (AID 1346859; active means well fitted activation curve with a large enough effect in the signal ratio in the repeat runs, not every such curve was filed as active; the % refers to the signal ratio; further: series mostly up to about 77 µM). A digest of the protocol:
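Dual-wavelength fluorescence (460/530 nm emission) quantified beta-lactamase expression under the Smad binding element in HEK 293T cells following 5 hr compound treatment at 37 C.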

Test [18] concerns the target Nuclear receptor subfamily 1 group I member 2 (Rattus norvegicus) (UniProt Q9R1A7). Description: Rat pregnane X receptor (rPXR) activation by small molecules, qHTS assay (AID 1346983). Further: nearly all actives have a fitted effect of over 20% in size. To be noted: rPXR luciferase reporter cells, One-Glo luminescence, 24 h; max activation: stronger effect = higher value. A digest of the protocol: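 Cell-based rPXR activation assay: rPXR cells, 2,000 per well, rested 5hr at 37 C, then exposed to compounds in DMSO for 24 hr at 37 C. Luciferase activity read by One-Glo luminescence after 30 min at room temperature.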

Test [19] has as its target Nuclear receptor subfamily 1 group I member 2 (Homo sapiens) (UniProt O75469). Description: CYP3A4 induction through human pregnane X receptor (PXR) by small molecules, qHTS assay (AID 1346984). Further: nearly all actives have a fitted effect of over 40% in size. A digest of the protocol: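 Read-out is luminescence after One-Glo addition, following a 3 hr, 37C incubation with Luciferin-IPA CYP3A4 substrate (3uM final). Before that, compounds were on DPX-2 cells (HepG2 co-transfected with PXR element plus CYP3A4-promoter luciferase) for 24 hr at 37C.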
On the % scale 0 is the no-effect control and ±100 the full control effect.

Chain of Progesterone receptor (Homo sapiens) (P06401 whole entry, looked up): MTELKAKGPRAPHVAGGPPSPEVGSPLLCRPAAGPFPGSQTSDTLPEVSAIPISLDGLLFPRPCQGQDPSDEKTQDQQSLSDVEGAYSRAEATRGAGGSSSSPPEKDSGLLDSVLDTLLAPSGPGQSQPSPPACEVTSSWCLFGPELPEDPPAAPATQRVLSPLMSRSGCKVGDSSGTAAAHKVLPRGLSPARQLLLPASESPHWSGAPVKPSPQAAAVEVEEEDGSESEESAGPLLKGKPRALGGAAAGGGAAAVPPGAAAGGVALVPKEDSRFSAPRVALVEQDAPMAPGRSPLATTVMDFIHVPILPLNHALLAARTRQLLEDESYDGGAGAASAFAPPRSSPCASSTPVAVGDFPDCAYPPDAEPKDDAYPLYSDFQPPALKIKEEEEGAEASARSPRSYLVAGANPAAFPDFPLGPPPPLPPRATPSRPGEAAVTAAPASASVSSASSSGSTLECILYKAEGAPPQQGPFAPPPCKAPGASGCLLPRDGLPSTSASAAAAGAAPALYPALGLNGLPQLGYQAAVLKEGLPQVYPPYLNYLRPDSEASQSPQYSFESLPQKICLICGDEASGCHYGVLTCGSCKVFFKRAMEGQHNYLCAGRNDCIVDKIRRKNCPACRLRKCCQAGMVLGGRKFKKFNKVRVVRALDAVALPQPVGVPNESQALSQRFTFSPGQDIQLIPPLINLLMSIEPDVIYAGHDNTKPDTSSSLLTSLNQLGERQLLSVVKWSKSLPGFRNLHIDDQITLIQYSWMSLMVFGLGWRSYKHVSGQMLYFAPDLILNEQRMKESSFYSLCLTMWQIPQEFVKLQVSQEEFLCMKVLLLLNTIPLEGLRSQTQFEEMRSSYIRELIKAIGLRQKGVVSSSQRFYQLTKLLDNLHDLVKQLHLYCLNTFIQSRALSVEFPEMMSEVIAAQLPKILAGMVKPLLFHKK
Chain of Nuclear receptor subfamily 1 group I member 2 (Homo sapiens) (O75469 whole entry, looked up): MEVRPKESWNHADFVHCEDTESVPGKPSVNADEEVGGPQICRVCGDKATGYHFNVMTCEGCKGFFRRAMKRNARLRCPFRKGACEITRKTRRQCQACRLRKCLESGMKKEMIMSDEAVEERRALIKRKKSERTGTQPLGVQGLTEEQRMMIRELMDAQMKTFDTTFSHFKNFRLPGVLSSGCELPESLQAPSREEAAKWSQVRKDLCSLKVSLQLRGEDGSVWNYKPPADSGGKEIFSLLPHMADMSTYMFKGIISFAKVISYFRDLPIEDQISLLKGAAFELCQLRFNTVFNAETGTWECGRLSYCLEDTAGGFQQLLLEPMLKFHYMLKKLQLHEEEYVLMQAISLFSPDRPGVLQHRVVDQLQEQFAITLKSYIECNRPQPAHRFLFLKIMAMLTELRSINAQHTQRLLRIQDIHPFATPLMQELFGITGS
Chain of Acetylcholinesterase (Homo sapiens) (P22303 whole entry, looked up): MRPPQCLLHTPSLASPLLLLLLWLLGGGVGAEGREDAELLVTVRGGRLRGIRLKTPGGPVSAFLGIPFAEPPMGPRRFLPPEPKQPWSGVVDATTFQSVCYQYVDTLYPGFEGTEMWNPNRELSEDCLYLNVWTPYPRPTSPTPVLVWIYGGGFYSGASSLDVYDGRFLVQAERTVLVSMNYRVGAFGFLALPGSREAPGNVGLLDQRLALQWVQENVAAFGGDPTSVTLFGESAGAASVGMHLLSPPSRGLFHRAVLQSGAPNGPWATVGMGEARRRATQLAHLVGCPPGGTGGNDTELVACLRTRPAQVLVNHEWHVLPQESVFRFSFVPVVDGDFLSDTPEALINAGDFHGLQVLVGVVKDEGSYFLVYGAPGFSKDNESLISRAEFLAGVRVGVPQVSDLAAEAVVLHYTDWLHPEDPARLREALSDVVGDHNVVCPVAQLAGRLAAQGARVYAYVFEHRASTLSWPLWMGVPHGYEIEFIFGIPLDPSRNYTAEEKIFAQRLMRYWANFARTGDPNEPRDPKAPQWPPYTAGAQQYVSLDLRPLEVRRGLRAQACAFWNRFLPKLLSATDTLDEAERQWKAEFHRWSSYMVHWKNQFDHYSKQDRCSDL
Chain of Thyrotropin-releasing hormone receptor (Homo sapiens) (P34981 whole entry, looked up): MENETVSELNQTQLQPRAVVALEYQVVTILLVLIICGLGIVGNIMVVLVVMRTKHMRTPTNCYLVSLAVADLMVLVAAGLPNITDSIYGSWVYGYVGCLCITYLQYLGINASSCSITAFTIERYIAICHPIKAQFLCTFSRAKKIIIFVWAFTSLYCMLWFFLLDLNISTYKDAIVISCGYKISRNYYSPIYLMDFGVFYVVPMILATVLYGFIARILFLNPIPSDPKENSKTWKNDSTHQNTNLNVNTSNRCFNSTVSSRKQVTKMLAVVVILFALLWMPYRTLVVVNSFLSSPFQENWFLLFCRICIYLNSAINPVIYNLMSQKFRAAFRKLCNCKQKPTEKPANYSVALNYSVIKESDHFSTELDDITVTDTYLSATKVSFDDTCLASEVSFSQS
Chain of Nuclear receptor subfamily 1 group I member 2 (Rattus norvegicus) (Q9R1A7 whole entry, looked up): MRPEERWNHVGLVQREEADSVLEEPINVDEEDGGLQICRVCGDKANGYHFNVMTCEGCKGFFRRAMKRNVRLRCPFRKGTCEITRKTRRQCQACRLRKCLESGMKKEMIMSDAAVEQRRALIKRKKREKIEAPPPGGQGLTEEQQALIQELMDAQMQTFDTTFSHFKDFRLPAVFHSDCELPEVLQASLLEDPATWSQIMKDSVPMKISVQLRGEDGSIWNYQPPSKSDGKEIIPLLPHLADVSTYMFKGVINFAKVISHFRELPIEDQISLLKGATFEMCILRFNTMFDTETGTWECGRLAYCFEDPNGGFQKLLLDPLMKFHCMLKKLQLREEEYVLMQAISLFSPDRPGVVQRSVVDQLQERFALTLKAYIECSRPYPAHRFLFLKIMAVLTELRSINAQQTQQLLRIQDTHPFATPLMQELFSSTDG

Consider `O=c1c2ccccc2c(=O)c2c1cc(Cl)c1[nH]c3c([nH]c12)c(Cl)cc1c(=O)c2ccccc2c(=O)c13`, for which the Potency result in test [1], in test [2], in [3], in test [4], in test [5] and in test [6] was “inactive” throughout. The Potency result in [7], in test [8], in test [9], in [10], in [11] and in [12] was “inactive” throughout. Further, the Potency result in test [13], in [14], in test [15] and in [16] was “inactive” each time.
As for `CN(C)C(=S)SSC(=S)N(C)C`, the Potency in test [1] is 30.2 µM (active) and 30.6 µM (active); in test [3] it was 0.135 µM (active); in test [4], 170 nM (active) and 386 nM (active) and 266 nM (active); in test [5], 344 nM (active) and 298 nM (active); in test [6] it was 19.2 µM (active) and 43.6 µM (active) and 26.8 µM (active); in test [7], 34.2 µM (active) and inactive. Besides, the Potency in test [10] was 447 nM (active) and 486 nM (active) and 422 nM (active); in test [11] it was 851 nM (active) and 864 nM (active) and 668 nM (active); in test [12] it was 240 nM (active) and 344 nM (active) and 298 nM (active); in test [14], 26.9 µM (active) and 19.3 µM (active) and 15 µM (active); in [16], 78.5 µM (active) and inactive. For the same compound, the Potency result in test [2], in [13], in [15] and in test [19] was “inactive” each time. Moreover, the result in [17] was inactive. In [18], the max activation was -13.9% (inactive).
For `O=C(Nc1ccc(F)cc1F)c1cccnc1Oc1cccc(C(F)(F)F)c1`, the Potency entry in test [1], in test [2], in test [3], in test [4], in [5] and in test [6] was “inactive” in each case. Further, the Potency result in test [7], in [8], in test [9], in test [10], in test [11] and in test [12] was “inactive” in each case. Also, the Potency entry in test [13], in test [14] and in [16] was “inactive” throughout. In test [17], the call was inactive. Besides, the Potency in test [15] was 4.24 µM (active).
In the case of `ClCBr`, the Potency result in test [1], in test [2], in test [3], in test [4], in [5] and in [6] was “inactive” each time. The Potency entry in test [7], in test [8], in test [9], in test [10], in [11] and in test [12] was “inactive” throughout. Further, the Potency entry in [13], in test [14], in [15] and in [16] was “inactive” each time. Also, the compound was called inactive in test [17].
`CC(=O)[O][Sn]([c]1ccccc1)([c]1ccccc1)[c]1ccccc1`: the Potency is 8.63 µM (active) in [1]; 0.0486 µM (active) in [3]; 273 nM (active) in test [4]; 433 nM (active) in test [5]; 1.95 µM (active) in test [6]; 1.74 µM (active) in [7]. Further, the Potency in test [8] is 2.69 µM (active); in test [9] it was 4.9 µM (active); in test [10], 306 nM (active); in [11], 306 nM (active); in test [13], 0.122 µM (active); in test [14], 2.73 µM (active). Moreover, in [15], the Potency is 0.243 µM (active). Also, the Potency entry in [2] and in [16] was “inactive” in each case.
`COc1ccc2c(c1OC)C(=O)O[C@@H]2[C@H]1c2cc3c(cc2CCN1C)OCO3`: the Potency in test [1] was 6.05 µM (active); in test [14] it was 17.1 µM (active); in [15] it was 30.3 µM (active). In addition, the Potency entry in test [2], in [3], in test [4], in test [5], in [6] and in test [7] was “inactive” each time. The Potency entry in test [8], in [9], in test [11], in [13] and in test [16] was “inactive” each time.
`C=Cc1cccc(CCl)c1`: the Potency result in test [1], in test [2], in test [3], in test [4], in test [5] and in test [6] was “inactive” throughout. Besides, the Potency result in test [7], in test [8], in test [9], in [11], in test [12] and in test [13] was “inactive” throughout. The Potency entry in test [15] and in test [16] was “inactive” each time. Also, the call in test [17] was inactive.
